# Measured values taken from PubChem BioAssay AID686979 (National Center for Advancing Translational Sciences (NCATS), 2013).
# “And” between values parts separate entries of the source, which are not always exact repeats. Identical values can stand only once. In all, about 420,000 compounds went through this assay and about 50,000 (12%) were called active. Roughly 26% stayed inconclusive and do not appear here. Calls follow the shape of the dose curve; as a rule, active = well fitted inhibition curve with a large enough effect; inconclusive = small, poorly fitted or top-dose-only effect; inactive = flat fitted curve, though single readings scatter. What follows is part of a selection rich in actives, with near analogues and random picks from the rest. Entries that show only a call come without a potency. Some structures have more than one record in an assay (separate samples or runs), and their calls can disagree.
# Experiment: qHTS for Inhibitors of human tyrosyl-DNA phosphodiesterase 1 (TDP1): qHTS in cells in presence of CPT; also: nearly all actives have a fitted effect of over 55% in size
# Settings: chicken DT40 Tdp1-/-;hTDP1 cells + 20 nM CPT, ATP luminescence, 48 h; series mostly up to 46.2 µM
# Outline: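 Cell growth measured by CellTiter-Glo luminescence after a minimum 48 h, 37 C compound exposure with 20 nM CPT in Tdp1-knockout DT40 cells stably expressing hTDP1, seeded 400/well; qHTS titration format.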
# Potency is read from the fitted curve at half-maximal effect.
SMILES,Potency,"activity change, negative = growth inhibition"
COc1ncnc2c1ncn2CCCNCCN1CCOCC1,inactive,
COc1cc(C(=O)N2CCOC23CCN(Cc2ccccc2)CC3)cc(OC)c1OC,inactive,
Cc1ccc(NC(=O)c2cccc(N(C)C)c2)cc1NC(=O)c1ccc(O)cc1,inactive and 29.9 µM (active),
COCCn1c(C)cc(C(=O)CSc2ncnc3sc4c(c23)CCC4)c1C,inactive,
COc1ccccc1C(=O)NC(=O)COC(=O)c1ccco1,inactive,
Cc1ccc(/C=N/NC(=O)Cn2ccc(C(F)(F)F)n2)o1,inactive,
CCC(C)c1ccc(NC(=S)NCc2ccccn2)cc1 (configuration not stated),inactive,
Cc1cccc(C)c1NC(=O)CNC(=O)c1ccc2c(c1)OCCO2,inactive,
Cc1cc2oc(=O)cc(CN3CCN(S(=O)(=O)c4cccs4)CC3)c2cc1C(C)C,23.1 µM (active),
N#CCCN(C(=O)Nc1ccc(Cl)c(Cl)c1)C1CCCCC1,inactive,
Cc1ccc(C)n1NC(=O)c1ccc([N+](=O)[O-])cc1,inactive,
O=S(=O)(NCCS(=O)(=O)N1CCN(c2ccccc2)CC1)c1ccc(Cl)cc1,inactive,
CCN(CC(=O)Nc1ccc(S(=O)(=O)N2CCCC2)cc1)CC(=O)Nc1cccc(OC)c1,inactive,
Cc1cc(NC(C)C)n2c(nc3ccccc32)c1C#N,inactive,
CN1CCCN(C(=O)C2CCCCC2)CC1,inactive,
O=C(c1cccc(Cl)c1)N1CCN(CCc2ccncc2)CC1,inactive,
CCNC(=O)C1(C)CCN(Cc2ccc(C(=O)OCC)o2)C1 (configuration not stated),inactive,
CCCCN1C(=S)NC[C@@H]1C(C)CC (some centres not stated),inactive,
COc1cccc(/C=N/Nc2ccc(Cl)nn2)c1,inactive,
CC[C@]1(O)CC2CN(CCc3c([nH]c4ccccc34)[C@@](C(=O)OC)(c3cc4c(cc3OC)N(C=O)[C@H]3[C@@](O)(C(=O)OC)[C@H](OC(C)=O)[C@]5(CC)C=CCN6CC[C@]43[C@@H]65)C2)C1 (some centres not stated),0.146 µM (active),
CCOC(=O)C1CCCN(C(=O)c2ccc(N(C)C)cc2)CC1 (configuration not stated),inactive,
Cc1ccc(NC(=O)CCN2C(=O)c3ccccc3C2=O)cc1C,inactive,
O=c1c(CN2CCOc3ccc(CN4CCC(Oc5cccnc5)CC4)cc3C2)coc2ccccc12,,0.59% [at 9.04 µM] (inactive)
Oc1ccc(Cl)c2c1CCC2,inactive,
COC(=O)c1ccccc1NC(=O)CSc1nc2c(c(=O)[nH]1)CCC2,inactive,
COc1ccccc1NC(=O)CSC1=Nc2ccccc2C2=NC(CC(=O)NCc3cccs3)C(=O)N12 (configuration not stated),20.6 µM (active),

SMILES,Potency,"activity change, negative = growth inhibition"
O=C(Nc1ccon1)c1nc[nH]c1C(=O)NCc1ccccc1,inactive,
Cc1sc2nc(COC(=O)C(NC(=O)c3ccc(Cl)cc3Cl)C(C)C)[nH]c(=O)c2c1C (configuration not stated),inactive,
COc1ccc(C(=O)N2CCN(c3ccc(C(C)=O)cc3F)CC2)cc1S(=O)(=O)NC1CC1,inactive,
O=C(Nc1cccc(C(=O)NC2CC2)c1)c1ccc(F)c(S(=O)(=O)N2CCOCC2)c1,inactive,
COc1ccc(CNC(=O)c2ccc3oc(C(C)C)nc3c2)cc1,inactive,
CCN1CCN(CC(=O)Nc2sc3c(c2C#N)CCC3)CC1,inactive,
Cc1nc(SCC(=O)Nc2ccc(C(=O)O)cc2)n[nH]1,inactive,
COc1cc(C=NC2CCCCC2)ccc1O,inactive,
Cc1ccc(Nc2nnc(SC(C)C(=O)NC3CC3)s2)cc1 (configuration not stated),inactive,
Cc1cc(C)c(OCC(=O)N(Cc2cccs2)C2CCS(=O)(=O)C2)c(C)c1 (configuration not stated),inactive,
O=S(=O)(c1ccccc1)c1nc(-c2ccccc2F)oc1NCc1cccnc1,inactive,
COC(=O)C1=C(NC(=O)C(C)(C)C)CCS1,inactive,
CC(=O)c1cccc(-c2ccc(CN3C(CC(C)C)C(=O)N(Cc4cn(CC5CCCCC5)nn4)CCS3(=O)=O)cc2)c1 (configuration not stated),20.6 µM (active),
O=C(CNC(=O)c1cccs1)N/N=C/c1cccc(Br)c1,inactive,
COc1ccc(CNC(=O)C(=O)N2CCC3(CC2)OCCN3S(=O)(=O)c2ccc(C)cc2)cc1,inactive,
COc1ccc(NC(=O)CN(C)C(=O)c2cccc(S(=O)(=O)N3CCN(c4ccccc4)CC3)c2)cc1,18.4 µM (active),
COc1cccc(NC(=O)N2CCC(NC(=O)C(Cc3cccc(C)c3)NC(C)=O)CC2)c1 (configuration not stated),inactive,
CCCc1cc(=O)n2[nH]c(C)c(-c3ccc(Cl)cc3)c2n1,20.6 µM (active),
CCN(Cc1ccncc1)C(=O)CCc1ccccc1,inactive,
Cc1cc(C)cc(NC(=O)C(c2ccccc2)N2CCN(CC(=O)N3CCCC3)CC2)c1 (configuration not stated),inactive,
O=C(Nc1cccc(F)c1)N1CCC2(CC1)CCN(S(=O)(=O)c1ccccc1)CC2,inactive,
Cc1cc(C#N)c(SCC(N)=O)nc1-c1ccc(F)cc1,inactive,
Cc1ccc(S(=O)(=O)N2C[C@H]3C(=O)C[C@@H](c4cccc5ccccc45)N(S(=O)(=O)c4ccc(C)cc4)[C@H]3C[C@H]2c2ccc(Cl)cc2)cc1,inactive,
CCOC(=O)c1cc2c(=O)n3ccccc3nc2n(CC(C)C)c1=NC(=O)c1c(-c2c(F)cccc2Cl)noc1C,16.4 µM (active) and 8.2 µM (active),
COC(=O)c1cccc(NC(=O)CSc2nc(C)cc(=O)[nH]2)c1,inactive,
CCCCn1c(SCC(=O)NCCc2ccc(OC)c(OC)c2)nc2c1c(=O)n(C)c(=O)n2C,inactive,

SMILES,Potency,"activity change, negative = growth inhibition"
CC(C)CCn1c(CN(C)Cc2ccccc2)nc2c1c(=O)n(C)c(=O)n2C,6.51 µM (active),
CCc1noc(C)c1C(=O)N1CCCSC1=Nc1ccccc1OC,inactive,
CC1(Cc2ccccc2C#N)C(=O)Nc2ccc(-c3ccc4[nH]ccc4c3)cc21 (configuration not stated),1.46 µM (active),
CCCNC(=O)C(CC)n1nc(CC)n2c(cc3oc(C)cc32)c1=O (configuration not stated),25.9 µM (active),
COc1cccc(-c2cnc(OC(C)(C)C)nc2OC(C)(C)C)c1,inactive,
CCOC(=O)c1c(NC(=O)COc2cc(C)ccc2C(C)C)sc(C)c1C,inactive,
CSc1cccc(NC(=O)C2CCCN2S(=O)(=O)c2ccc3c(c2)CCC(=O)N3)c1 (configuration not stated),inactive,
CCOc1ccc(CCNC(=O)Nc2ccccc2)cc1OCC,inactive,
CC(C(=O)NC1CCS(=O)(=O)C1)N1C(=O)/C(=C/c2ccc(Cl)cc2)SC1=S (configuration not stated),inactive,
O=c1ccc(S(=O)(=O)N2CCCC2)cn1Cc1nc(-c2ccccc2)no1,inactive,
COCCCNC(=O)C1CCN(c2ccc(N3CCOCC3)nn2)CC1,inactive,
CCOC(=O)c1ccc(NC(=O)Cn2cc(S(=O)(=O)Cc3ccccc3F)c3ccccc32)cc1,inactive,
CCCS(=O)(=O)N1CCN(C(=O)c2cccs2)CC1,inactive,
O=C(NCCCN1CCOCC1)c1cn(-c2ccccc2)nc1-c1ccc(F)cc1,inactive,
CCOc1ccc(NC(=O)CC2C(=O)N(c3cccc(OC)c3)C(=O)N2C2CCCCC2)cc1 (configuration not stated),inactive,
COC(=O)c1ccc(CSc2nncn2N)cc1,inactive,
Cc1ccc(NC(=O)CN2CCC(C(N)=O)CC2)cc1[N+](=O)[O-],inactive,
Cc1ccc(NC(=S)N/N=C2/CCCc3c(C)cc(C)cc32)cc1,inactive,
Cc1cc(N)n(-c2ccc(S(=O)(=O)N3CCCC3)cc2[N+](=O)[O-])n1,inactive,
FC(F)(F)c1nnc2c3ccccc3c(Cl)nn12,5.17 µM (active),
O=C(COC(=O)c1ccc(O)cc1O)NC(=O)c1ccccc1,inactive,
CCn1c(CNC(=O)c2cc(OC)c(OC)c(OC)c2)cc2cc(C)ccc21,20.6 µM (active),
COc1ccc(CNC(=O)C(NS(=O)(=O)c2cccc3nsnc23)C(C)C)cc1 (configuration not stated),inactive,
NS(=O)(=O)c1ccc(CCNc2nc(C(F)(F)F)nc3ccccc23)cc1,inactive,
COc1ccc(N(C)S(=O)(=O)c2cccc3nsnc23)cc1,inactive,
Cc1cc(C)cc(CN2CCc3nnc(C(NS(C)(=O)=O)C(C)C)n3CC2)c1 (configuration not stated),inactive,

SMILES,Potency,"activity change, negative = growth inhibition"
CN1CCN(c2ccc(NC(=O)c3ccc4c(c3)OCCO4)cc2Cl)CC1,inactive,
C[C@H](NC(=O)c1ccccc1)C(=O)OCC(=O)c1c[nH]c2ccccc12,inactive,
CC(=O)NCc1ccc(-c2csc(NC(=O)CCCc3nc4ccccc4c(=O)[nH]3)n2)cc1,inactive,
N#C/C(=C(/O)COc1cccc2ccccc12)c1nc2ccccc2[nH]1,inactive,
CCOC(=O)C1(Cc2cccc(OC)c2)CCN(C(C)CC(C)(C)O)CC1 (configuration not stated),inactive,
CCc1nnc(NS(=O)(=O)c2ccc(N=Cc3c(C)[nH]n(-c4ccc(C)cc4)c3=O)cc2)s1,11.6 µM (active),
COc1ccccc1CNC(=O)c1cc(-c2cc(Cl)ccc2C)n[nH]1,16.4 µM (active),
COc1ccc(NC(=O)c2nc(-n3nc(C)cc3C)ccc2Cl)cc1Cl,inactive,
CCC1(CC)C(=O)C2=C3C1[C@H](C(=O)OC)C=C(C(=O)OC)C[C@H]3[C@H]1C(=O)N(Cc3ccccc3)C(=O)[C@H]1[C@H]2C (some centres not stated),4.61 µM (active),
CC(NC(=O)Nc1ccccc1)C(c1cccs1)N1CCN(c2ccccc2)CC1 (configuration not stated),13 µM (active),
O=C(O)CCCC(=O)N1N=C(c2ccco2)CC1c1ccco1 (configuration not stated),inactive,
CCC(=O)Nc1nc2ccccc2n1Cc1ccccc1C,14.6 µM (active),
CCOC(=O)c1sc(NC(=O)C(CC)Sc2nccn2C)nc1C (configuration not stated),inactive,
CC(=O)c1cccc(-n2nnnc2SCC(=O)NNC(=O)C2CCCCC2)c1,inactive,
CNC(=O)c1cccc2nc3ccccc3nc12,inactive,
Cn1c(C(=O)NCCc2ccsc2)cc2c(=O)n(C)c3ccccc3c21,18.4 µM (active),
COC(=O)N(C)C[C@@H]1OCc2cnnn2CCCC(=O)N([C@@H](C)CO)C[C@@H]1C,inactive,
COc1ccc(CCNC(=O)CC2SC(=Nc3cc(C)cc(C)c3)NC2=O)cc1OC (configuration not stated),inactive,
CCCC[C@@H]1CN=C(N)N1CCc1cccc(F)c1,9.2 µM (active),
CCc1nc2ccc(C(=O)N3CCC(O)(Cc4ccccc4)CC3)cn2c1N(C)C(=O)Cc1ccccc1,inactive,
Cc1ccc(C(=O)NC(C)c2ccccc2)cc1Br (configuration not stated),inactive,
CN(C)/C=C(\C#N)C(=O)c1cccnc1Oc1cccc(F)c1,inactive,
COc1cccc(NC(=O)CN(C)C(=O)CSCc2nc3scc(-c4cccs4)c3c(=O)[nH]2)c1,inactive,
N#Cc1c(-c2ccc(F)cc2)cc(C2CC2)nc1SCC(=O)c1cccs1,inactive,
